Measurements from PubChem BioAssay (NCATS).
Results filed as inconclusive are left out. Activity calls are given as the source filed them. Unless noted, calls come from the whole dose curve; as a rule, active = well fitted inhibition curve with a large enough effect; inconclusive = small, poorly fitted or top-dose-only effect; inactive = flat fitted curve, though single readings scatter.

Experiments:
CP252 = assay: qHTS profiling for inhibitors of Plasmodium falciparum proliferation (AID 504749);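 note: 0% = DMSO vehicle and full inhibition = artemisinin control; nearly all actives have a fitted effect of over 60% in size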; conditions: P. falciparum in erythrocytes, SYBR Green DNA, 72 h; series mostly up to 28.7 µM
Method in brief: (§1)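 P. falciparum-infected erythrocytes (0.3% parasitemia, 2.5% hematocrit final) were exposed to compounds for 72 h at 37 C in 5% CO2, then lysed with SYBR Green buffer overnight at room temperature; parasite DNA fluorescence was normalized to artemisinin and DMSO controls.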

CP256 = assay: as above; conditions: P. falciparum in erythrocytes, SYBR Green DNA, 72 h; series mostly up to 28.7 µM
Method in brief: as §1

CP260 = assay: as above; conditions: P. falciparum in erythrocytes, SYBR Green DNA, 72 h; series mostly up to 28.7 µM
Method in brief: as §1

CP262 = assay: as above; conditions: P. falciparum in erythrocytes, SYBR Green DNA, 72 h; series mostly up to 28.7 µM
Method in brief: as §1

CP265 = assay: as above; conditions: P. falciparum in erythrocytes, SYBR Green DNA, 72 h; series mostly up to 28.7 µM
Method in brief: as §1

CP266 = assay: as above; conditions: P. falciparum in erythrocytes, SYBR Green DNA, 72 h; series mostly up to 28.7 µM
Method in brief: as §1

CP268 = assay: as above; conditions: P. falciparum in erythrocytes, SYBR Green DNA, 72 h; series mostly up to 28.7 µM
Method in brief: as §1

CP269 = assay: as above; conditions: P. falciparum in erythrocytes, SYBR Green DNA, 72 h; series mostly up to 28.7 µM
Method in brief: as §1

CP286 = assay: as above; conditions: P. falciparum in erythrocytes, SYBR Green DNA, 72 h; series mostly up to 28.7 µM
Method in brief: as §1

CP291 = assay: as above; conditions: P. falciparum in erythrocytes, SYBR Green DNA, 72 h; series mostly up to 28.7 µM
Method in brief: as §1

CP297 = assay: as above; conditions: P. falciparum in erythrocytes, SYBR Green DNA, 72 h; series mostly up to 28.7 µM
Method in brief: as §1

CP305 = assay: as above; conditions: P. falciparum in erythrocytes, SYBR Green DNA, 72 h; series mostly up to 28.7 µM
Method in brief: as §1

CP315 = assay: as above; conditions: P. falciparum in erythrocytes, SYBR Green DNA, 72 h; series mostly up to 28.7 µM
Method in brief: as §1

CP325 = assay: as above; conditions: P. falciparum in erythrocytes, SYBR Green DNA, 72 h; series mostly up to 28.7 µM
Method in brief: as §1

CP329 = assay: as above; conditions: P. falciparum in erythrocytes, SYBR Green DNA, 72 h; series mostly up to 28.7 µM
Method in brief: as §1

DFO2036 = assay: as above; conditions: P. falciparum in erythrocytes, SYBR Green DNA, 72 h; series mostly up to 28.7 µM
Method in brief: as §1

DIV14 = assay: as above; conditions: P. falciparum in erythrocytes, SYBR Green DNA, 72 h; series mostly up to 28.7 µM
Method in brief: as §1

DIV30 = assay: as above; conditions: P. falciparum in erythrocytes, SYBR Green DNA, 72 h; series mostly up to 28.7 µM
Method in brief: as §1

Dd2 = assay: as above; conditions: P. falciparum in erythrocytes, SYBR Green DNA, 72 h; series mostly up to 28.7 µM
Method in brief: as §1

ECU = assay: as above; conditions: P. falciparum in erythrocytes, SYBR Green DNA, 72 h; series mostly up to 28.7 µM
Method in brief: as §1

FAB9 = assay: as above; conditions: P. falciparum in erythrocytes, SYBR Green DNA, 72 h; series mostly up to 28.7 µM
Method in brief: as §1

GB4 = assay: as above; conditions: P. falciparum in erythrocytes, SYBR Green DNA, 72 h; series mostly up to 28.7 µM
Method in brief: as §1

HB3 = assay: as above; conditions: P. falciparum in erythrocytes, SYBR Green DNA, 72 h; series mostly up to 28.7 µM
Method in brief: as §1

ICS = assay: as above; conditions: P. falciparum in erythrocytes, SYBR Green DNA, 72 h; series mostly up to 28.7 µM
Method in brief: as §1

JCK = assay: as above; conditions: P. falciparum in erythrocytes, SYBR Green DNA, 72 h; series mostly up to 28.7 µM
Method in brief: as §1

N140 = assay: as above; conditions: P. falciparum in erythrocytes, SYBR Green DNA, 72 h; series mostly up to 28.7 µM
Method in brief: as §1

P93_24 = assay: as above; conditions: P. falciparum in erythrocytes, SYBR Green DNA, 72 h; series mostly up to 28.7 µM
Method in brief: as §1

P94_40 = assay: as above; conditions: P. falciparum in erythrocytes, SYBR Green DNA, 72 h; series mostly up to 28.7 µM
Method in brief: as §1

PAD = assay: as above; conditions: P. falciparum in erythrocytes, SYBR Green DNA, 72 h; series mostly up to 28.7 µM
Method in brief: as §1

PC15 = assay: as above; conditions: P. falciparum in erythrocytes, SYBR Green DNA, 72 h; series mostly up to 28.7 µM
Method in brief: as §1

PC26 = assay: as above; conditions: P. falciparum in erythrocytes, SYBR Green DNA, 72 h; series mostly up to 28.7 µM
Method in brief: as §1

PC49 = assay: as above; conditions: P. falciparum in erythrocytes, SYBR Green DNA, 72 h; series mostly up to 28.7 µM
Method in brief: as §1

SC27B = assay: as above; conditions: P. falciparum in erythrocytes, SYBR Green DNA, 72 h; series mostly up to 28.7 µM
Method in brief: as §1

TAB109 = assay: as above; conditions: P. falciparum in erythrocytes, SYBR Green DNA, 72 h; series mostly up to 28.7 µM
Method in brief: as §1

TAB113 = assay: as above; conditions: P. falciparum in erythrocytes, SYBR Green DNA, 72 h; series mostly up to 28.7 µM
Method in brief: as §1

TAB165 = assay: as above; conditions: P. falciparum in erythrocytes, SYBR Green DNA, 72 h; series mostly up to 28.7 µM
Method in brief: as §1

W2 = assay: as above; conditions: P. falciparum in erythrocytes, SYBR Green DNA, 72 h; series mostly up to 28.7 µM
Method in brief: as §1

[1] = molecular target: Nuclear receptor subfamily 1 group I member 2 (Rattus norvegicus) (UniProt Q9R1A7); assay: qHTS assay for small molecule activators of the rat pregnane X receptor (rPXR) signaling pathway (AID 651751; call rule not given here; note: 0% is about no effect); conditions: rPXR reporter cells, luciferase (One-Glo), 24 h
[2] = qHTS assay for small molecule activators of the human pregnane X receptor (PXR) signaling pathway (AID 720659; call rule not given here; note: 0% is about no effect)

Chain of Nuclear receptor subfamily 1 group I member 2 (Rattus norvegicus) (Q9R1A7 whole entry, looked up): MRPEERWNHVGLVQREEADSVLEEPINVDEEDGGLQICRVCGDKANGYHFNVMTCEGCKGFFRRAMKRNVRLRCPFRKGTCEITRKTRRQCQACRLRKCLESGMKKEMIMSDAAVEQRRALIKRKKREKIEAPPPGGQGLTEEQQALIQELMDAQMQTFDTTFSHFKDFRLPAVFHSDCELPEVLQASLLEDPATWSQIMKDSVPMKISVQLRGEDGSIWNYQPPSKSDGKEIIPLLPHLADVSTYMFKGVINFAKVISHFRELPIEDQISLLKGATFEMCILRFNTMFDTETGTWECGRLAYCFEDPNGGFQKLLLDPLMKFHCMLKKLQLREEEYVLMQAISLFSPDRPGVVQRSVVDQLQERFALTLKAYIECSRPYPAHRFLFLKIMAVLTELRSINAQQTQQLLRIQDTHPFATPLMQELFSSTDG

C[C@@H]1[C@H](O)[C@@H](C)/C=C/C=C/C=C/C=C/C=C/C=C/C=C/[C@H](O[C@@H]2O[C@H](C)[C@@H](O)[C@H](N)[C@@H]2O)C[C@@H]2O[C@](O)(C[C@@H](O)C[C@@H](O)[C@H](O)CC[C@@H](O)C[C@@H](O)CC(=O)O[C@H]1C)C[C@H](O)[C@H]2C(=O)O
inactive: Potency (CP252) | Potency (CP256) | Potency (CP260) | Potency (CP262) | Potency (CP265) | Potency (CP266) | Potency (CP268) | Potency (CP269) | Potency (CP286) | Potency (CP291) | Potency (CP297) | Potency (CP305) | Potency (CP315) | Potency (CP325) | Potency (CP329) | Potency (DFO2036) | Potency (DIV14) | Potency (DIV30) | Potency (Dd2) | Potency (ECU) | Potency (FAB9) | Potency (GB4) | Potency (HB3) | Potency (ICS) | Potency (JCK) | Potency (N140) | Potency (P93_24) | Potency (P94_40) | Potency (PAD) | Potency (PC15) | Potency (PC26) | Potency (PC49) | Potency (SC27B) | Potency (TAB109) | Potency (TAB113) | Potency (TAB165) | Potency (W2) | max response [1] -0.988% | outcome [2]
